Experimental data as given in PubChem BioAssay AID1159580 (chemical genetic matrix, 2015).
Among all 5,500 compounds or so, about 2,000 (36%) were called active. Roughly 18% stayed inconclusive and do not appear here. Rule as the data show it: active = normalized growth mostly below about 0.91 (no sharp cut-off); inconclusive = no clear call, values can overlap the other calls; inactive = mostly above about 0.92. Some of the results follow.

Assay: chemical genetic growth profiling, strain panel (AID 1159580);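 also: tested at 20 µM; growth read once vehicle control cultures reached saturation at 30 °C; 1 = growth at the plate median or of vehicle wells; lower values mean less growth of the strain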
Settings: growth OD

Measured: normalized growth

NC(=O)NO
inactive: S. cerevisiae deletion strains, locus YJR066W, strain TOR1, stronger effect = lower value 0.931 | S. cerevisiae deletion strains, locus YKL009W, strain mrt4, stronger effect = lower value 0.998 | S. cerevisiae deletion strains, locus YKL068W, stronger effect = lower value 0.997 | S. cerevisiae deletion strains, locus YKL085W, strain MDH1 (second series), stronger effect = lower value 0.989 | S. cerevisiae deletion strains, locus YKL085W, strain MDH1, stronger effect = lower value 0.989 | S. cerevisiae deletion strains, locus YKL160W, strain elf1, stronger effect = lower value 1.03 | S. cerevisiae deletion strains, locus YKL190W, strain CNB1, stronger effect = lower value 1.01 | S. cerevisiae deletion strains, locus YKR001C, strain vps1, stronger effect = lower value 0.992 | S. cerevisiae deletion strains, locus YKR026C, strain gcn3, stronger effect = lower value 1.02 | S. cerevisiae deletion strains, locus YKR091W, strain srl3, stronger effect = lower value 1.01 | S. cerevisiae deletion strains, locus YLL001W, strain dnm1, stronger effect = lower value 1.01 | S. cerevisiae deletion strains, locus YLL026W, stronger effect = lower value 1.02 | S. cerevisiae deletion strains, locus YLL041C, strain sdh2, stronger effect = lower value 1.02 | S. cerevisiae deletion strains, locus YLR027C, strain aat2, stronger effect = lower value 1.03 | S. cerevisiae deletion strains, locus YLR039C, strain RIC1, stronger effect = lower value 1 | S. cerevisiae deletion strains, locus YLR058C, strain SHM2, stronger effect = lower value 1.01 | S. cerevisiae deletion strains, locus YLR102C, strain apc9, stronger effect = lower value 1 | S. cerevisiae deletion strains, locus YLR113W, strain HOG1, stronger effect = lower value 0.951 | S. cerevisiae deletion strains, locus YLR221C, strain rsa3, stronger effect = lower value 1.01 | S. cerevisiae deletion strains, locus YLR258W, strain gsy2, stronger effect = lower value 1.02 | S. cerevisiae deletion strains, locus YLR262C, strain YPT6 (second series), stronger effect = lower value 1 | S. cerevisiae deletion strains, locus YLR262C, strain YPT6, stronger effect = lower value 0.993 | S. cerevisiae deletion strains, locus YLR268W, strain sec22, stronger effect = lower value 0.998 | S. cerevisiae deletion strains, locus YLR320W, strain mms22, stronger effect = lower value 1.02 | S. cerevisiae deletion strains, locus YLR330W, strain CHS5, stronger effect = lower value 1.01 | S. cerevisiae deletion strains, locus YLR342W, strain FKS1 (second series), stronger effect = lower value 1 | S. cerevisiae deletion strains, locus YLR342W, strain FKS1, stronger effect = lower value 1.02 | S. cerevisiae deletion strains, locus YLR357W, strain rsc2, stronger effect = lower value 0.994 | S. cerevisiae deletion strains, locus YLR370C, strain arc18, stronger effect = lower value 1.03 | S. cerevisiae deletion strains, locus YLR371W, strain rom2, stronger effect = lower value 0.997 | S. cerevisiae deletion strains, locus YLR384C, strain iki3, stronger effect = lower value 1.02 | S. cerevisiae deletion strains, locus YLR418C, strain cdc73, stronger effect = lower value 0.97 | S. cerevisiae deletion strains, locus YML016C, strain PPZ1, stronger effect = lower value 1 | S. cerevisiae deletion strains, locus YML032C, strain rad52, stronger effect = lower value 0.984 | S. cerevisiae deletion strains, locus YML120C, strain ndi1, stronger effect = lower value 0.997 | S. cerevisiae deletion strains, locus YML124C, strain tub3, stronger effect = lower value 0.993 | S. cerevisiae deletion strains, locus YMR058W, strain fet3, stronger effect = lower value 1.06 | S. cerevisiae deletion strains, locus YMR078C, strain ctf18, stronger effect = lower value 0.999 | S. cerevisiae deletion strains, locus YMR125W, strain sto1, stronger effect = lower value 1.02 | S. cerevisiae deletion strains, locus YMR129W, stronger effect = lower value 1.02 | S. cerevisiae deletion strains, locus YMR205C, strain PFK2, stronger effect = lower value 1.03 | S. cerevisiae deletion strains, locus YMR223W, strain ubp8, stronger effect = lower value 0.994 | S. cerevisiae deletion strains, locus YMR231W, strain pep5, stronger effect = lower value 1.03 | S. cerevisiae deletion strains, locus YMR263W, strain SAP30, stronger effect = lower value 1.01 | S. cerevisiae deletion strains, locus YMR307W, strain GAS1, stronger effect = lower value 1.03 | S. cerevisiae deletion strains, locus YNL067W, strain RPL9B, stronger effect = lower value 1 | S. cerevisiae deletion strains, locus YNL071W, strain lat1, stronger effect = lower value 1.02 | S. cerevisiae deletion strains, locus YNL128W, strain TEP1, stronger effect = lower value 1.02 | S. cerevisiae deletion strains, locus YNL153C, strain GIM3, stronger effect = lower value 0.994 | S. cerevisiae deletion strains, locus YNL183C, strain NPR1, stronger effect = lower value 0.945 | S. cerevisiae deletion strains, locus YNL209W, strain ssb2, stronger effect = lower value 1.02 | S. cerevisiae deletion strains, locus YNL224C, strain SQS1, stronger effect = lower value 0.99 | S. cerevisiae deletion strains, locus YNL233W, strain BNI4, stronger effect = lower value 1.01 | S. cerevisiae deletion strains, locus YNL248C, strain rpa49, stronger effect = lower value 1.03 | S. cerevisiae deletion strains, locus YNL250W, strain rad50, stronger effect = lower value 0.996 | S. cerevisiae deletion strains, locus YNL271C, strain bni1, stronger effect = lower value 0.999 | S. cerevisiae deletion strains, locus YNL298W, strain CLA4, stronger effect = lower value 0.997 | S. cerevisiae deletion strains, locus YNL307C, strain MCK1, stronger effect = lower value 1 | S. cerevisiae deletion strains, locus YNL322C, strain KRE1 (second series), stronger effect = lower value 1.03 | S. cerevisiae deletion strains, locus YNR049C, strain mso1, stronger effect = lower value 1.01 | S. cerevisiae deletion strains, locus YNR052C, strain pop2, stronger effect = lower value 1.01 | S. cerevisiae deletion strains, locus YOL006C, strain TOP1, stronger effect = lower value 0.967 | S. cerevisiae deletion strains, locus YOL012C, strain htz1 0.591 | S. cerevisiae deletion strains, locus YOL147C, strain pex11, stronger effect = lower value 1 | S. cerevisiae deletion strains, locus YOR001W, strain rrp6, stronger effect = lower value 1.01 | S. cerevisiae deletion strains, locus YOR061W, strain CKA2, stronger effect = lower value 1.01 | S. cerevisiae deletion strains, locus YOR069W, strain VPS5, stronger effect = lower value 1.01 | S. cerevisiae deletion strains, locus YOR070C, strain gyp1, stronger effect = lower value 1.02 | S. cerevisiae deletion strains, locus YOR080W, strain dia2, stronger effect = lower value 1.03 | S. cerevisiae deletion strains, locus YOR083W, strain WHI5 (second series), stronger effect = lower value 0.997 | S. cerevisiae deletion strains, locus YOR083W, strain WHI5, stronger effect = lower value 0.993 | S. cerevisiae deletion strains, locus YOR106W, strain vam3, stronger effect = lower value 1.02 | S. cerevisiae deletion strains, locus YOR136W, strain idh2, stronger effect = lower value 0.991 | S. cerevisiae deletion strains, locus YOR144C, strain elg1, stronger effect = lower value 0.998 | S. cerevisiae deletion strains, locus YOR184W, strain ser1, stronger effect = lower value 0.993 | S. cerevisiae deletion strains, locus YOR231W, strain MKK1, stronger effect = lower value 0.967 | S. cerevisiae deletion strains, locus YOR265W, strain rbl2, stronger effect = lower value 1.02 | S. cerevisiae deletion strains, locus YOR270C, strain vph1, stronger effect = lower value 1.05 | S. cerevisiae deletion strains, locus YOR290C, strain snf2, stronger effect = lower value 1.02 | S. cerevisiae deletion strains, locus YOR316C, strain cot1, stronger effect = lower value 1.01 | S. cerevisiae deletion strains, locus YPL051W, strain arl3, stronger effect = lower value 1.03 | S. cerevisiae deletion strains, locus YPL078C, strain atp4, stronger effect = lower value 1.03 | S. cerevisiae deletion strains, locus YPL106C, strain sse1, stronger effect = lower value 0.984 | S. cerevisiae deletion strains, locus YPL240C, strain hsp82, stronger effect = lower value 1.01 | S. cerevisiae deletion strains, locus YPL241C, strain CIN2, stronger effect = lower value 1.01 | S. cerevisiae deletion strains, locus YPL256C, strain CLN2, stronger effect = lower value 0.954 | S. cerevisiae deletion strains, locus YPR119W, strain clb2, stronger effect = lower value 0.993 | S. cerevisiae deletion strains, locus YPR141C, strain kar3, stronger effect = lower value 0.99 | S. cerevisiae deletion strains, locus YPR163C, strain tif3, stronger effect = lower value 1 | S. cerevisiae deletion strains, locus YPR167C, strain met16, stronger effect = lower value 0.996 | S. cerevisiae deletion strains, strain wtn01, stronger effect = lower value 0.995 | S. cerevisiae strains, strain wild type, stronger effect = lower value 1
